Results filed as inconclusive are left out. Calls of active or inactive are those of the source. The calls were made as follows, unless noted: active = hit-call score of the fitted dose curve at least 0.9, where 1 is the maximum; inactive = score below 0.9.

The target of assay [1] is Paired box protein Pax-6 (Homo sapiens) (UniProt P26367). In words: ATG_Pax6_CIS: Attagene CIS-FACTORIAL HepG2 Assay for human Paired Box 6 (PAX6) (AID 2282956). The settings on record: HepG2 CIS-FACTORIAL PAX6 reporter transcription, RNA readout; actives raise or lower the signal. In short, it runs like this: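 DMSO-referenced bidirectional fits of reporter mRNA fluorescence; HepG2 with transient cis-promoter MRTUs, 24 h post-dose, RT-PCR plus capillary electrophoresis detection.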

The nature of assay [2]: ATG_PXRE_CIS: Attagene CIS-FACTORIAL HepG2 Assay for human Pregnane X Receptor Element (PXRE) (AID 2282957). As to conditions: HepG2 Attagene CIS-FACTORIAL PXRE reporter, mRNA; actives raise or lower the signal. The method in brief:
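Bidirectional activity, baselined to DMSO, derived from reporter mRNA fluorescence (RT-PCR plus capillary electrophoresis) in HepG2 cells bearing cis-promoter reporter units, 24 h exposure.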

Assay [3] can be described thus: ATG_PPRE_CIS: Attagene CIS-FACTORIAL HepG2 Assay for human Peroxisome Proliferator-activated Response Element (PPRE) (AID 2282958). As to conditions: HepG2 PPRE cis-element reporter, Attagene transcription factor profiling; actives raise or lower the signal. In short, it runs like this:
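Read-out: fluorescent reporter mRNA fragments resolved by capillary electrophoresis after RT-PCR. HepG2 cells carried transiently transfected PPRE-driven cis reporter constructs and were dosed for 24 h; gain or loss of signal fitted relative to DMSO.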

Assay [4] can be described thus: ATG_RORE_CIS: Attagene CIS-FACTORIAL HepG2 Assay for human RAR-related Orphan Receptor Element (RORE) (AID 2282959). The settings on record: HepG2 Attagene cis-factorial RORE reporter, mRNA; actives raise or lower the signal. In short, it runs like this: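 Readout: fluorescent reporter mRNA by RT-PCR plus capillary electrophoresis, 24 h after dosing transfected HepG2 cells. Endogenous transcription factor activity on a cis promoter element is measured. Gain or loss of signal fitted against DMSO.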

A short description of assay [5]: ATG_Sox_CIS: Attagene CIS-FACTORIAL HepG2 Assay for human SRY-box transcription factor (SOX) (AID 2282960). As to conditions: HepG2 Attagene cis-factorial SOX reporter, mRNA; actives raise or lower the signal. In short, it runs like this:
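Read-out: fluorescent RT-PCR products of SOX1-linked reporter transcripts resolved by capillary electrophoresis, fitted bidirectionally against DMSO. Transiently transfected HepG2 cells, 24 h after chemical exposure, endogenous transcription factor activity.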

Assay [6] addresses Transcription factor Sp1 (Homo sapiens) (UniProt P08047). As to the kind of experiment: ATG_Sp1_CIS: Attagene CIS-FACTORIAL HepG2 Assay for human Specificity Protein 1 (Sp1) (AID 2282961). The settings on record: HepG2 Sp1 cis-reporter transcription, actives raise or lower the signal. In short, it runs like this: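 Read-out: fluorescence of 6-FAM-labeled, HpaI-digested RT-PCR products separated by capillary electrophoresis. HepG2 cells carried transfected cis-element reporter units and were exposed to chemicals for 24 h; gain or loss of signal fitted relative to DMSO.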

Assay [7] can be described thus: ATG_SREBP_CIS: Attagene CIS-FACTORIAL HepG2 Assay for human Sterol Regulatory Element Binding (SREBP) (AID 2282962). The settings on record: HepG2 Attagene cis-factorial SREBP reporter, mRNA; actives raise or lower the signal. The method in brief:
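In this cis-format assay, HepG2 liver cells express reporters controlled by promoter elements responsive to native transcription factors. Exposure lasts 24 h; reporter mRNA fluorescence from capillary electrophoresis gives the signal, fitted bidirectionally against DMSO.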

In assay [8] the target is Signal transducer and activator of transcription 3 (Homo sapiens) (UniProt P40763). As to the kind of experiment: ATG_STAT3_CIS: Attagene CIS-FACTORIAL HepG2 Assay for human Signal Transducer and Activator of Transcription 3 (STAT3) (AID 2282963). As to conditions: HepG2, Attagene cis-factorial STAT3 reporter transcription; actives raise or lower the signal. In short, it runs like this: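 HepG2, MRTU-transfected, 24 h dosing. RNA → RT → PCR → FAM label → HpaI → CE. Bidirectional fit vs DMSO.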

Assay [9] in a line: ATG_TA_CIS: Attagene CIS-FACTORIAL HepG2 Assay for human TA Basal Promoter (AID 2282964). The settings on record: HepG2 Attagene CIS-factorial TA basal promoter reporter; actives raise or lower the signal. The method in brief: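 HepG2 cells transiently transfected with multiplexed cis-promoter reporter units, dosed 24 h. Reporter mRNA measured by RT-PCR, 6-FAM labelling, HpaI digestion and capillary electrophoresis; bidirectional fit versus DMSO baseline, serving as background control.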

Assay [10] is described as follows: ATG_TCF_b_cat_CIS: Attagene CIS-FACTORIAL HepG2 Assay for human T-Cell-Factor with beta-catenin (TCF/b-cat) (AID 2282965). As to conditions: HepG2 TCF/beta-catenin cis-reporter transcription, actives raise or lower the signal. In short, it runs like this:
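HepG2 cells transiently transfected with multiple cis-promoter-regulated reporter transcription units, so endogenous transcription factor activity is measured. Reporter mRNA read 24 hours after dosing by RT-PCR, fluorescent labelling and capillary electrophoresis; bidirectional fitting against DMSO.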

Assay [11] in a line: ATG_TAL_CIS: Attagene CIS-FACTORIAL HepG2 Assay for human TAL Basal Promoter (AID 2282966).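 Also: background control endpoint measuring basal TAL promoter reporter mRNA not a specific factor.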 As to conditions: HepG2 Attagene cis-factorial TAL promoter reporter; actives raise or lower the signal. The method in brief:
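Human hepatoma HepG2 cells, transfected with promoter-regulated reporter units, were treated 24 h. Reporter transcript levels, measured through RT-PCR and capillary electrophoresis, were fitted for gain or loss relative to DMSO.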

Assay [12] has as its target Estrogen receptor (Homo sapiens) (UniProt P03372). As to the kind of experiment: ATG_ERa_TRANS: Attagene TRANS-FACTORIAL HepG2 Assay for human Estrogen Receptor alpha (ERa) (AID 2282970; active = hit-call score of the fitted dose curve at least 0.9, where 1 is the maximum). As to conditions: HepG2 Attagene TRANS ERa GAL4 reporter, mRNA. In short, it runs like this:
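Signal derives from fluorescence of labelled reporter PCR fragments separated by capillary electrophoresis. HepG2 cells transiently carrying multiple GAL4-UAS reporter units were treated 24 hours, and induction above DMSO baseline was fitted as activity.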

Assay [13] addresses Steroid hormone receptor ERR1 (Homo sapiens) (UniProt P11474). As to the kind of experiment: ATG_ERRa_TRANS: Attagene TRANS-FACTORIAL HepG2 Assay for human Estrogen-Related Receptor alpha (ERRa) (AID 2282971; active = hit-call score of the fitted dose curve at least 0.9, where 1 is the maximum). As to conditions: HepG2 Attagene TRANS reporter, ERRa transactivation. In short, it runs like this: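 Signal gain relative to DMSO for an ERRa-Gal4 chimeric receptor, read as reporter mRNA by RT-PCR/capillary electrophoresis. Human HepG2 liver cells, transient multiplex reporter transfection, 24 h chemical exposure.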

Assay [14] has as its target X-box-binding protein 1 (Homo sapiens) (UniProt P17861). As to the kind of experiment: ATG_Xbp1_CIS: Attagene CIS-FACTORIAL HepG2 Assay for human X-box Binding Protein 1 (XBP1) (AID 2282972). The settings on record: HepG2 XBP1 cis-element reporter, Attagene multiplex; actives raise or lower the signal. In short, it runs like this: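 Changes in reporter transcript abundance, read by RT-PCR and capillary electrophoresis, reflect endogenous transcription factor activity. Transfected HepG2 cells received compound for 24 hours; DMSO defined baseline for bidirectional analysis.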

Assay [15] has as its target Estrogen-related receptor gamma (Homo sapiens) (UniProt P62508). As to the kind of experiment: ATG_ERRg_TRANS: Attagene TRANS-FACTORIAL HepG2 Assay for human Estrogen-Related Receptor gamma (ERRg) (AID 2282977; active = hit-call score of the fitted dose curve at least 0.9, where 1 is the maximum;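 also: hits increase reporter signal over DMSO so potencies reflect activators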). As to conditions: HepG2 Attagene TRANS reporter, ERRg transactivation. In short, it runs like this:
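Exogenous NR-Gal4 chimera activity measured as reporter transcript induction after 24 h in transiently transfected HepG2 cells. RNA reverse-transcribed, PCR-amplified, 6-FAM-labelled and resolved by capillary electrophoresis; increase over DMSO baseline.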

The nature of assay [16]: ATG_VDRE_CIS: Attagene CIS-FACTORIAL HepG2 Assay for human Vitamin D Receptor Element (VDRE) (AID 2282968). The settings on record: HepG2 VDRE cis-reporter transcription, actives raise or lower the signal. The method in brief: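 Steps: transfect HepG2 with multiple reporter transcription units; dose chemicals 24 h; isolate RNA; RT-PCR; label with 6-FAM primer extension; HpaI digest; capillary electrophoresis. Curves fitted both directions against DMSO.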

Assay [17] can be described thus: ATG_M_19_TRANS: Attagene TRANS-FACTORIAL HepG2 Assay for M19 Transcription Factor (Internal Marker) (AID 2282974; active = hit-call score of the fitted dose curve at least 0.9, where 1 is the maximum). As to conditions: HepG2 Attagene TRANS-FACTORIAL M19 internal marker reporter. The method in brief: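 24 h chemical exposure of transiently transfected HepG2 (MRTU library). RNA → oligo(dT) RT → PCR → 6-FAM labelling → HpaI cut → CE fluorescence. Positive-direction fit vs DMSO baseline; background internal-marker readout.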

Assay [18] can be described thus: ATG_GAL4_TRANS: Attagene TRANS-FACTORIAL HepG2 Assay for GAL4 (Internal Marker) (AID 2282976; active = hit-call score of the fitted dose curve at least 0.9, where 1 is the maximum). As to conditions: HepG2 Attagene TRANS GAL4 internal marker reporter. The method in brief:
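Liver HepG2 line bearing multiplexed GAL4-UAS reporter constructs; 24 h chemical treatment. Transcripts were quantified as fluorescent fragments on capillary electrophoresis after RT-PCR and HpaI cut, with activity fitted upward from DMSO.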

Assay [19] in a line: ATG_TGFb_CIS: Attagene CIS-FACTORIAL HepG2 Assay for human Transforming Growth Factor (TGF) (AID 2282967). As to conditions: HepG2 Attagene CIS TGFb reporter, mRNA transcription; actives raise or lower the signal. In short, it runs like this:
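HepG2 cells transiently transfected with cis-promoter-driven multiplexed reporter units; 24 h compound exposure. Reporter mRNA measured by RT-PCR, 6-FAM labeling, HpaI digestion and capillary electrophoresis; bidirectional fit versus DMSO baseline.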

Chain of Paired box protein Pax-6 (Homo sapiens) (P26367 whole entry, looked up): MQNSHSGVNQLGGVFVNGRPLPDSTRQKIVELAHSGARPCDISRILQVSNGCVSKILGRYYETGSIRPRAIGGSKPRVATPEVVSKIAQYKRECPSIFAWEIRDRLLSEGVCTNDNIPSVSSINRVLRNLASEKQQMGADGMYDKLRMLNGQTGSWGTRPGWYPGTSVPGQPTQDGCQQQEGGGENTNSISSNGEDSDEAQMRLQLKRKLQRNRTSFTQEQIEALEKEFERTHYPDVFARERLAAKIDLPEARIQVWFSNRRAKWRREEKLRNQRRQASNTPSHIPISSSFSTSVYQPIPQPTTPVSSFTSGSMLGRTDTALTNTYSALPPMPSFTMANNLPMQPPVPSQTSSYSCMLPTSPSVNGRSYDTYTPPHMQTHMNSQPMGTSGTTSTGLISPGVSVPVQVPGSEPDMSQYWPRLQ
Chain of Signal transducer and activator of transcription 3 (Homo sapiens) (P40763 whole entry, looked up): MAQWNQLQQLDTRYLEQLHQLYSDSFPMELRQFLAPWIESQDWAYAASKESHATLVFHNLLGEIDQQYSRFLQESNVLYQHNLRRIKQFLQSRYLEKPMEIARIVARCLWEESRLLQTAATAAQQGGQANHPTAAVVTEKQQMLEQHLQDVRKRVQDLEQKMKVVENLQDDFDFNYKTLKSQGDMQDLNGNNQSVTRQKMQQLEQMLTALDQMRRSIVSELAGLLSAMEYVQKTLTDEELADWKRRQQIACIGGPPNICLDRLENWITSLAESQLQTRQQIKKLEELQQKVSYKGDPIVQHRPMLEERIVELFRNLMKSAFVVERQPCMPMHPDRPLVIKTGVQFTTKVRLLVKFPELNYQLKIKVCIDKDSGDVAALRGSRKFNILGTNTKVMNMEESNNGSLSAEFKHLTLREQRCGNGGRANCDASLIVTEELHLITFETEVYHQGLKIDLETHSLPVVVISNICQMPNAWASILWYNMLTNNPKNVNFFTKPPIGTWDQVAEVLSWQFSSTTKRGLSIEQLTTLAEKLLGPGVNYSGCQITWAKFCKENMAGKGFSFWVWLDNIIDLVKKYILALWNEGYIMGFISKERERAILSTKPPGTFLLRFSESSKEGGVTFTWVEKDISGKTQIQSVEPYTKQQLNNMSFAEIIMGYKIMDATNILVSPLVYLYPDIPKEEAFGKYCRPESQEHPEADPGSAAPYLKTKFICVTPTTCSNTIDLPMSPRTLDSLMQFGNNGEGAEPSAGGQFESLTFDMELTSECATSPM
Chain of X-box-binding protein 1 (Homo sapiens) (P17861 whole entry, looked up): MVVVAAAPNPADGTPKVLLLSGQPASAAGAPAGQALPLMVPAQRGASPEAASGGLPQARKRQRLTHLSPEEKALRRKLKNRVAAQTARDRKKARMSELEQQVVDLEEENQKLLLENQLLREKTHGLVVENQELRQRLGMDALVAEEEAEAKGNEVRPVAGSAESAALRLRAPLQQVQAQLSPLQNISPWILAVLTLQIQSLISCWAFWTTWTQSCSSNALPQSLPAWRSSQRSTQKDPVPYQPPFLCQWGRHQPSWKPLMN
Chain of Steroid hormone receptor ERR1 (Homo sapiens) (P11474 whole entry, looked up, the tested form may be a part): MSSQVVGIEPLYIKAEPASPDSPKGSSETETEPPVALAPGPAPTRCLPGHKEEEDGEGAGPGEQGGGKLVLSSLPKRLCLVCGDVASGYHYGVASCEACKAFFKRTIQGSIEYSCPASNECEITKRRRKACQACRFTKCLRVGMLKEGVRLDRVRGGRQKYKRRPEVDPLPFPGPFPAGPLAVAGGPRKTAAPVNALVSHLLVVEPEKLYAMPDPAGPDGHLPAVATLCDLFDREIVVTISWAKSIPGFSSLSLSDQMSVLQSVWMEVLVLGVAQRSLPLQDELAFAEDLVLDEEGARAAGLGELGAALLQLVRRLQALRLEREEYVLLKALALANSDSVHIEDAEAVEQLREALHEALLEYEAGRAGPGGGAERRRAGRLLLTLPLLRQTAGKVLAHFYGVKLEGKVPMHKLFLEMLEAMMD
Chain of Transcription factor Sp1 (Homo sapiens) (P08047 whole entry, looked up): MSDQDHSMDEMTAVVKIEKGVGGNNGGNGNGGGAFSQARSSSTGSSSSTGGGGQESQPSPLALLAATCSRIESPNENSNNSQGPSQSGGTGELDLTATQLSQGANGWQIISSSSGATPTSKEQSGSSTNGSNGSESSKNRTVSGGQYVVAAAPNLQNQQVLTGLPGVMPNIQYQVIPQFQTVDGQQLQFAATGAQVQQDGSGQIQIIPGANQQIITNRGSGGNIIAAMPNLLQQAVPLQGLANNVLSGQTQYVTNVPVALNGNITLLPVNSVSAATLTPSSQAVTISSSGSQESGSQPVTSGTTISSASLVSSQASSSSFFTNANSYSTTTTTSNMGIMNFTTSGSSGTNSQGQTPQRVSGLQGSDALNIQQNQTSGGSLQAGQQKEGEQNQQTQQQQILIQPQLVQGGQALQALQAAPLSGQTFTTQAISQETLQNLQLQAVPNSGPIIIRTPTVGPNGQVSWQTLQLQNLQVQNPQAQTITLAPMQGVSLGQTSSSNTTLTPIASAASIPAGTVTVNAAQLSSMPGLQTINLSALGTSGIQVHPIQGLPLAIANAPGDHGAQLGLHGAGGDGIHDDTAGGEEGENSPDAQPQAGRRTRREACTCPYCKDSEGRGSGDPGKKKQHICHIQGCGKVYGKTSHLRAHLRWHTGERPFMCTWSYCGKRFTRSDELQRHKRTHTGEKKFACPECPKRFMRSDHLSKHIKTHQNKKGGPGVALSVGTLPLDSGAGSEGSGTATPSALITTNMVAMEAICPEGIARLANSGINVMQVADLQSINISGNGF
Chain of Estrogen-related receptor gamma (Homo sapiens) (P62508 whole entry, looked up, the tested form may be a part): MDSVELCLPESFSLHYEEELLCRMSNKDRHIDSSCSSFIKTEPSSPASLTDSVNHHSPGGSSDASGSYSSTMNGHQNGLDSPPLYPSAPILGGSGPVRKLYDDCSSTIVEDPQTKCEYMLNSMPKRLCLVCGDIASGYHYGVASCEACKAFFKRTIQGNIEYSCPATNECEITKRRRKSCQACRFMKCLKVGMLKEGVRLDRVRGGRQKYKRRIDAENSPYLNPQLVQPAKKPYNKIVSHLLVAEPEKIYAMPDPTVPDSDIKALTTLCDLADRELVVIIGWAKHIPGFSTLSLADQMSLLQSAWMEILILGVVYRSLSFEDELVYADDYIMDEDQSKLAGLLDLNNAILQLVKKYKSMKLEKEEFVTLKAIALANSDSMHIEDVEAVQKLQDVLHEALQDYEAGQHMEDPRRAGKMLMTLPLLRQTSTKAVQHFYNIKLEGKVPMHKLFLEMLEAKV
Chain of Estrogen receptor (Homo sapiens) (P03372 whole entry, looked up, the tested form may be a part): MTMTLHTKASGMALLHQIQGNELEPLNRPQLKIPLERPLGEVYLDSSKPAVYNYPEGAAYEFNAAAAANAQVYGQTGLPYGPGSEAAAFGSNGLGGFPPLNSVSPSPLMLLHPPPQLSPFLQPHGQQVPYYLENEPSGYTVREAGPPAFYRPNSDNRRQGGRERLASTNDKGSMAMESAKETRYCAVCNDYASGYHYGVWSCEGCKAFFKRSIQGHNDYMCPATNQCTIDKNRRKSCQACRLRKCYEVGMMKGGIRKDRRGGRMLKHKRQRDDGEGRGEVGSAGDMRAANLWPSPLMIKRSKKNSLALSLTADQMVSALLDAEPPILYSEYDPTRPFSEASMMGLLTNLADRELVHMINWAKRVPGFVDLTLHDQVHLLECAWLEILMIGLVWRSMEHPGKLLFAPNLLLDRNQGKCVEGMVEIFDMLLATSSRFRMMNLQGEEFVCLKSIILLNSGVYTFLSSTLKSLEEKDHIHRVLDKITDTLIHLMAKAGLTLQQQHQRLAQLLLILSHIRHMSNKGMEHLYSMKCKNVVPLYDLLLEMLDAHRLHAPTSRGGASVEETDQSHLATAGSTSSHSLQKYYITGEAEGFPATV

With `Nc1cccc(C(F)(F)F)c1`, the compound was classed as inactive in assay [1], in assay [2], in assay [3], in assay [4], in [5] and in [6]. For the same compound, the compound was classed as inactive in assay [7], in assay [8], in assay [9], in [10], in assay [11] and in [12]. Moreover, the result in assay [13], in assay [14] and in assay [15] was inactive.
`CCCOC(=O)CCCCC(=O)OCCC`: the outcome in assay [1], in assay [3], in [4], in assay [5], in assay [6] and in [7] was inactive. The outcome in [8], in [9], in [10], in assay [11], in [16] and in assay [13] was inactive. In addition, the compound was called inactive in [14], in assay [17], in assay [18] and in [15]. In addition, the AC50 in [2] is 65.4 µM (active).
For `CCCCCCC(O)CO` (stereo unspecified), the compound was classed as inactive in [1], in [2], in [3], in assay [4], in assay [5] and in assay [6]. Moreover, the compound was classed as inactive in assay [7], in assay [8], in [9], in assay [10], in [11] and in assay [19]. For the same compound, the result in [14] was inactive.
Regarding `CCC(Cc1ccccc1)(C(=O)c1ccc(N2CCOCC2)cc1)N(C)C` (stereo unspecified), the AC50 in assay [1] was 42 µM (active); in [2], 1.7 µM (active); in assay [4] it was 21.4 µM (active); in [9], 30.2 µM (active); in assay [10] it was 49.8 µM (active); in assay [11], 23.5 µM (active). The concentration at half-maximal activity (AC50) in assay [12] was 1.03 µM (active). Also, the result in assay [3], in assay [5], in assay [6], in assay [7], in assay [8] and in [19] was inactive. Further, the compound was classed as inactive in [13], in [14] and in [17].
Consider `CCCCCCCCO[C@@H]1O[C@H](CO)[C@@H](O)[C@H](O)[C@H]1O`, for which the call in [1], in assay [2], in assay [3], in assay [4], in [5] and in [6] was inactive. Moreover, the compound was called inactive in [7], in assay [8], in assay [9], in assay [10], in assay [11] and in assay [19]. Moreover, the outcome in [14], in [17] and in assay [18] was inactive.

Source of the values: PubChem BioAssay (EPA / NIEHS).
